In PubChem BioAssay (NCATS):
Records with an inconclusive call do not appear. Where a call stands in place of a potency, no number is given. Activity calls are given as the source filed them. Calls follow the shape of the dose curve; as a rule, active = well fitted inhibition curve with a large enough effect; inconclusive = small, poorly fitted or top-dose-only effect; inactive = flat fitted curve, though single readings scatter.

target: Calcium and integrin-binding protein 1 (Homo sapiens) (UniProt Q99828); test: Primary qHTS for Identification of Calcium Integrin Binding Protein 1 (CIB1) Competitor (AID 1508620); details: CIB1-GST / FITC-alphaIIb peptide fluorescence polarization; series mostly up to 114 µM; also: top concentration of the series differs between compounds
In short: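 Fluorescence polarization competition: GST-tagged CIB1 (1 uM final) preincubated with compound 15 min at room temperature, then FITC-labelled alphaIIb peptide (100 nM final) added. After 15 min at room temperature, polarization read at Ex 480/Em 540.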

Sequence of Calcium and integrin-binding protein 1 (Homo sapiens) (Q99828 whole entry, looked up): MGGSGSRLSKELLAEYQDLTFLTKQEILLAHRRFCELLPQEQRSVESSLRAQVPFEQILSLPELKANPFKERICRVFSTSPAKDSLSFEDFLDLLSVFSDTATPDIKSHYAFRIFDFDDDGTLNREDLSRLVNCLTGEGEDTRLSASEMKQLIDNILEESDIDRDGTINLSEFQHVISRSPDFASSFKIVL

Q: Which Potency does the source give for `CCOC(=O)C1CCN(C(=O)C(C)(C)NC(=O)Nc2ccc3c(c2)CCC3)CC1` here?
A: inactive

Q: How did the Potency turn out when `C[C@H](N)C(=O)Nc1cccc(-c2nn3c(=O)cc(N4CCNCC4)nc3s2)c1` was run?
A: inactive

Q: `COc1cc2ncnc(N(C)Cc3csc(C)n3)c2cc1-c1ccc2c(c1)OCO2` was tested. Which Potency did it give?
A: inactive

Q: How did the Potency turn out when `CC(C)Nc1nc(C#N)nc(Nc2ccccc2)n1` was run?
A: inactive

Q: Which Potency does the source give for `O=S1(=O)N=C(N2CCOCC2)c2ccccc21` here?
A: inactive

Q: How did the Potency turn out when `CN(C)c1ccc(-c2csc(N3CCC(C(N)=O)CC3)n2)cc1` was run?
A: inactive

Q: How did the Potency turn out when `CC(=O)N1CCN(c2ccc(NCc3ccccc3)cc2)CC1` was run?
A: inactive

Q: How did the Potency turn out when `O=C(O)c1ccc(CSc2nnc(-c3cccc([S+](=O)([O-])N4CCCC4)c3)n2-c2ccccc2)cc1` was run?
A: inactive

Q: For `Cc1nc(CCNc2ncnc3ccc(-c4ccc5c(c4)OCO5)cc23)cs1`, which Potency is on record?
A: inactive

Q: Which Potency does the source give for `CCOC(=O)c1ccc(-c2ccc3ncnc(NCCc4cnc[nH]4)c3c2)o1` here?
A: inactive

Q: For `Oc1ccc(CNc2cc(Br)ccn2)c2cccnc12`, which Potency is on record?
A: inactive

Q: For `O=C(Nc1ccc(-c2nc3ccccc3[nH]2)cc1)c1ccc(Cl)c(Cl)c1`, which Potency is on record?
A: inactive

Q: `N#Cc1nc(Nc2cccc(F)c2)nc(NC2CCCC2)n1` was tested. Which Potency did it give?
A: inactive

Q: For `Cn1c2cc(B(O)O)sc2c2cnn(Cc3c(F)cccc3Cl)c(=O)c21`, which Potency is on record?
A: inactive

Q: `c1nc(NCc2ccoc2)c2cc(-c3ccc4c(c3)OCO4)ccc2n1` was tested. Which Potency did it give?
A: inactive

Q: Which Potency does the source give for `O=[N+]([O-])c1ccccc1S(=O)(=O)Nc1cccc2cccnc12` here?
A: inactive

Q: For `CCOC(=O)c1c(-c2ccc(OC)cc2)csc1NC(=O)C1CCCO1` (stereo not drawn), which Potency is on record?
A: inactive

Q: How did the Potency turn out when `COc1ccc(S(=O)(=O)N2CCN(S(=O)(=O)c3ccc4c(c3)OCCO4)CC2)cc1` was run?
A: inactive

Q: For `Cc1cc2c(s1)c1cnn(Cc3c(Cl)cccc3Cl)c(=O)c1n2C`, which Potency is on record?
A: inactive

Q: For `Cn1nnnc1Sc1ncnc2scc(-c3ccccc3[N+](=O)[O-])c12`, which Potency is on record?
A: inactive

Q: Which Potency does the source give for `NC(N)=NCCC[C@H](NC(=O)CNC(=O)c1ccccc1)C(=O)Nc1cc(C(F)(F)F)ccc1Cl` here?
A: inactive

Q: Which Potency does the source give for `O=C1CCc2cc(S(=O)(=O)Nc3cccc(Br)c3)ccc2N1` here?
A: inactive

Q: How did the Potency turn out when `CSc1ccc(-c2cnc(N3CCC(C(N)=O)CC3)s2)cc1` was run?
A: inactive
